# Out of some 1,800 compounds screened, about 15 (0.8%) were called active. The rule behind the calls is not given here. These entries were drawn from the full list. Measured potencies and affinities stand elsewhere.
# Test: antiviral activity against H1N1 influenza, dose response, cell-based, strain KY136 (AID 540257)
# Conditions: H1N1 KY136 influenza antiviral cell assay, % inhibition; series mostly up to 40 µM
row,SMILES,outcome
1,c1ccc(-c2cn(C[C@H]3CC[C@@H]([C@@H]4CC[C@H](Cn5cc(-c6ccccn6)nn5)O4)O3)nn2)nc1,inactive
2,Cc1nnc2sc(SCC(=O)Nc3ccc(Cl)cc3)nn2c1=O,inactive
3,CC(=O)N/C(=C/c1ccc(OC(F)F)cc1)C(=O)O,inactive
4,Cc1[nH]c(=O)[nH]c1C(=O)CCCCC(=O)O,inactive
5,COc1ccc(C2Nc3ccccc3C(=O)N2c2ccccc2)cc1CSc1ccccn1 (configuration not stated),inactive
6,Cc1ccc(C(=O)Nc2ccccc2C(=O)NCC2CCCO2)cc1 (configuration not stated),inactive
7,CCOc1cccc(-c2c(C(=O)N/N=C(\C)c3ccccn3)nnn2-c2nonc2N)c1,inactive
8,O=C1NCCCC1C(=O)N/N=C/c1cc([N+](=O)[O-])ccc1O (configuration not stated),inactive
9,C/C(=N\NC(=O)c1cccc(Br)c1)c1ccccn1,inactive
10,COc1ccc(NC(=O)CSc2nc3ccccc3nc2N2CCCC2)c(OC)c1,inactive
11,COCc1cc(C)n(CC(=O)Nc2cccc(C)c2)c(=O)c1C#N,inactive
12,COc1ccc(/C=C/C(=O)NCCn2c(C)cc3ccccc32)cc1OC,inactive
13,CCN1C(=O)/C(=C2\SC(=S)N(CCCOC)C2=O)c2ccccc21,inactive
14,O=c1c2ccccc2ncn1C1CCCCC1,inactive
15,CCOC(=O)C1CCN(C(c2cccc(OC)c2)c2sc3nc(C)nn3c2O)CC1 (configuration not stated),inactive
16,COc1ccccc1/C=N/NC(=O)c1[nH]c(C)c(C(=O)N/N=C/c2ccccc2OC)c1C,inactive
17,CCCCN1C2=C(C(=O)CC(C)(C)C2)C(c2ccccc2)C2=C1c1ccccc1C2=O (configuration not stated),inactive
18,C(=N\c1c(-c2ccccc2)nc2n1CCS2)/c1ccccc1,inactive
19,CN(C)c1ccc(/C=C/C=C2/C(=O)NC(=O)N(c3ccccc3)C2=O)cc1,inactive
20,CC(=O)Oc1ccc(C(=O)Nc2ccccc2C(=O)NCC(C)C)cc1,inactive
21,CC(=O)Nc1cccc(NC(=O)CSc2ccc(-c3ccccn3)nn2)c1,inactive
22,COc1ccc(N2CCN(CCCNC(=O)c3cc4sccc4n3C)CC2)cc1,inactive

row,SMILES,outcome
1,Clc1ccc(-c2cnnc(-c3ccccn3)n2)cc1,inactive
2,O=[N+]([O-])c1ccc2c(c1Nc1ccccc1)=NC1(CCCCC1)N=2,inactive
3,C=CCn1c(=NC(=O)C2CCCCC2)sc2cc(NC(C)=O)ccc21,inactive
4,CCc1ccccc1NC(=S)N(CCN(C)C)C(C)c1ccccn1 (configuration not stated),inactive
5,COc1cc(-c2nnc(NC(=O)CCS(=O)(=O)c3ccc(F)cc3)o2)cc(OC)c1OC,inactive
6,CCOC(=O)c1ccc(N2C(=O)c3n[nH]c(C)c3C2c2ccccn2)cc1 (configuration not stated),inactive
7,Cc1cc2cc(CNC(=O)c3cccc([N+](=O)[O-])c3)ccc2n1C,inactive
8,CC(C)Oc1ccccc1/C=N/Nc1ccccc1[N+](=O)[O-],inactive
9,CN1CCN(c2ccc([N+](=O)[O-])cc2C(=O)c2ccccc2)CC1,inactive
10,Oc1ccc(/C=N/N(c2ccccc2)c2ccccc2)c(O)c1O,inactive
11,C/C(CC(C)C)=N/Nc1ccc([N+](=O)[O-])cc1[N+](=O)[O-],inactive
12,Cc1cc(NC(=O)CSc2nnc(C)c(=O)[nH]2)no1,inactive
13,COc1cccc(C(=O)NC(C)C(c2cccs2)N2CCOCC2)c1 (configuration not stated),inactive
14,Cc1c2cc(O)c(=O)cc-2oc2cc(O)c(O)cc12,inactive
15,CCOc1ccc(N=Nc2c(=O)[nH]n3c(=O)c4c([nH]c23)CCCC4)cc1,inactive
16,O=c1oc2cc(Oc3ccc(C(F)(F)F)cc3[N+](=O)[O-])ccc2c2c1CCC2,inactive
17,CN1CCc2c(sc(NC(=O)Cc3ccccc3)c2C(N)=O)C1,inactive
18,CCOc1ccc(N2CSC3=C(C#N)C(c4ccco4)CC(=O)N3C2)cc1 (configuration not stated),inactive
19,CCCC(=O)NC(c1ccccc1)c1ccc2cccnc2c1O (configuration not stated),inactive
20,CN(C1=C(N2CCCCC2)C(=O)c2ccccc2C1=O)c1ccccc1,inactive
21,COc1cccc(/C=N/Nc2ccnc(=O)[nH]2)c1O,inactive
22,COc1cccc(C(=O)Cn2c(N3CCOCC3)nc3c2c(=O)n(C)c(=O)n3C)c1,inactive

row,SMILES,outcome
1,COc1ccc(Nc2c([N+](=O)[O-])ccc3c2=NC2(CCCCC2)N=3)cc1,inactive
2,O=C(COC(=O)C1CC(=O)N(Cc2ccccc2)C1)c1ccc(Br)cc1 (configuration not stated),inactive
3,O=C1C(NS(=O)(=O)c2ccccc2)=C(N2CCN(c3ccc(F)cc3)CC2)C(=O)c2ccccc21,inactive
4,COc1cccc(NC(=O)CSc2nnc(CNC(=O)c3ccccc3)n2C)c1,inactive
5,CCn1c(CNC(=O)c2cccc(C)c2)nnc1SCC(=O)Nc1cccc(OC)c1,inactive
6,COc1ccccc1NS(=O)(=O)c1cccc(NC(=O)Cc2cccs2)c1,inactive
7,COc1cc2ccccc2cc1C(=O)Nc1nnc(-c2ccncc2)o1,inactive
8,Cc1cccc(NC(=O)NC(C)C(c2cccs2)N2CCOCC2)c1 (configuration not stated),inactive
9,COc1ccc(NC(=O)CC2C(=O)N(c3cccc(OC)c3)C(=O)N2Cc2ccco2)cc1 (configuration not stated),inactive
10,Cc1ccc(S(=O)(=O)C2(C(=O)Nc3cccc(F)c3)CC2)cc1,inactive
11,COC(=O)CSc1nnc(C)n1-c1cccc(C#N)c1,inactive
12,Cc1cc(C(F)F)nn1CC(=O)Nc1cc([N+](=O)[O-])ccc1F,inactive
13,Cc1cc(N(C)C)ccc1N=Nc1ccc(N)cc1,inactive
14,CN1CCN(CCC(=O)N/N=C/c2cc([N+](=O)[O-])ccc2O)CC1,inactive
15,CCCCn1c(SCC(=O)N2CCCc3ccccc32)nc2c1c(=O)n(C)c(=O)n2C,inactive
16,CC(=O)c1cccc(S(=O)(=O)Nc2cccc(S(=O)(=O)NC3=NCCC3)c2)c1,inactive
17,CC[n+]1c(/C=C/c2ccc(N(C)C)cc2)ccc2ccccc21,inactive
18,CCC(=O)NC(c1cccs1)c1cc([N+](=O)[O-])c2cccnc2c1O (configuration not stated),inactive
19,CCCCn1c(O)c(/C(CC)=N/N2CCCCC2c2cccnc2)c(=O)[nH]c1=S (configuration not stated),inactive
20,CCCCCCn1nc(C(=O)N(CC(C)C)c2c(N)n(CCCC)c(=O)[nH]c2=O)c2ccccc2c1=O,inactive
21,COc1cccc(NC(=O)CSc2nc3c(oc4ccccc43)c(=O)[nH]2)c1,inactive
22,COc1cccc(/C=N/Nc2cc(N3CCOCC3)ncn2)c1O,inactive

row,SMILES,outcome
1,CCc1c(C)nc(Nc2nc(C)c3cc(OC)ccc3n2)[nH]c1=O,inactive
2,O=C(Nc1cc(Cl)ccc1N1CCOCC1)c1cnccn1,inactive
3,COc1ccc(Nc2ncccc2C(=O)Nc2ccccc2)cc1,inactive
4,COc1ccc(OC)c(-n2c(SCC(N)=O)nnc2-c2c[nH]c3ccccc23)c1,inactive
5,Cc1ccnc2nc(C(=O)Nc3nc(-c4ccccn4)cs3)nn12,inactive
6,O=C(CSc1nnc(CCCOc2ccc(Cl)cc2Cl)o1)Nc1ccc(C(=O)O)cc1,inactive
7,COc1ccc(NC(=O)CNS(=O)(=O)c2ccc(Cl)cc2)cc1OC,inactive
8,CC1=[N+](C)c2c(ccc3cccnc23)C1(C)C,inactive
9,CN(C)c1ccc(C=c2c3cc([N+](=O)[O-])ccc3n3c2cc(-c2ccccc2)[n+]3C)cc1,inactive
10,CC(c1cccs1)N(Cc1ccco1)C(=O)Nc1ccc(Cl)c(Cl)c1 (configuration not stated),inactive
11,Cc1c(NC(=S)N/N=C\c2ccccc2O)c(=O)n(-c2ccccc2)n1C,inactive
12,O=C(CS(=O)(=O)c1cn(Cc2ccc(Cl)cc2)c2ccccc12)N1CCCCC1,inactive
13,COC1=C(Nc2ccc(OC)cc2)C(=O)c2ccccc2C1=O,inactive
14,Cc1ccccc1NC(=O)CSc1nn2c(=O)c(C)nnc2s1,inactive
15,C(=N\Nc1nc2ccccc2[nH]1)/c1cccc2cccnc12,inactive
16,C[C@@H]1NC(=O)N[C@@H]1CCCCCC(=O)O,inactive
17,C=CCC1c2cccc(C(=O)O)c2C(=O)N1c1ccc(F)cc1 (configuration not stated),inactive
18,Cc1cc(C)cc(NC2=C(N)C(=O)c3ccccc3C2=O)c1,inactive
19,CCc1ccc(NC(=O)N(CCN2CCOCC2)Cc2ccc3c(c2)CCCN3CC)cc1,inactive
20,CCCc1nc(SCc2cccnc2)c2c(=O)n(C)c(=O)n(C)c2n1,inactive
21,Cc1ccccc1NC(=S)N(CCN(C)C)C(C)c1ccccn1 (configuration not stated),inactive
22,Cc1ccc(S(=O)(=O)/N=C2\C=C(Nc3cccc(C(=O)O)c3)C(=O)c3ccccc32)cc1,inactive

row,SMILES,outcome
1,CCCN(CCC)CCCNC(=O)CCNS(=O)(=O)c1ccc(Br)cc1,inactive
2,O=C(NCc1cccs1)c1cnc2sccn2c1=O,inactive
3,CN1CCc2c(sc(NC(=O)C3CCCCC3)c2C(N)=O)C1,inactive
4,COc1cc(N(C)C)ccc1C=c1c2ccccc2n2c1cc(-c1ccccc1)[n+]2C,inactive
5,O=C(NCc1cccnc1)C1c2ccccc2C(=O)N1C1CCCCCCC1 (configuration not stated),inactive
6,CN(C)c1ccc(Cc2ccc(N(C)C)cc2)cc1,inactive
7,Nc1nc(-c2ccccn2)nc(N)c1Cc1c(F)cccc1Cl,inactive
8,COC(=O)CNC(c1ccccc1)c1cc(C)ccc1NS(=O)(=O)c1ccc(C)cc1 (configuration not stated),inactive
9,CN(C)CCCNC(=S)NCC(c1ccc(Cl)cc1Cl)c1c[nH]c2ccccc12 (configuration not stated),inactive
10,O=C(Nc1nc2c(s1)CCCC2)c1ccc(Br)s1,inactive
11,Cc1cccc(N2CCN(C(=O)c3cc4ccccc4oc3=O)CC2)c1C,inactive
12,COc1cc(N/N=C/c2ccccc2O)ncn1,inactive
13,CCOc1ccc(-c2nc(C#N)c(N3CCOCC3)o2)cc1,inactive
14,CCc1ccc(S(=O)(=O)/N=C2\C=C(Nc3ccc(O)cc3)C(=O)c3ccccc32)cc1,inactive
15,O=C(Nc1nc(-c2ccccc2)cs1)c1ccc(S(=O)(=O)N2CCc3ccccc32)cc1,inactive
16,c1ccc(-c2nc(-c3ccncc3)n[nH]2)nc1,inactive
17,Oc1cccc2ccc(Nc3ccccn3)nc12,inactive
18,O=C(N/N=C/c1ccccc1O)C1SCCCS1,inactive
19,CCCCOc1cccc(-c2nnc(NC(=O)CSc3ccc(C)cc3)s2)c1,inactive

# Reference: PubChem BioAssay AID540257 (Southern Research Specialized Biocontainment Screening …, 2011)
